Laboratory results from PubChem BioAssay (NCI).
The panel holds about 79,000 compounds, 15% with a hit somewhere; the sample as a whole holds those more often. Active and inactive are the calls of the source. Rule as the data show it: active = growth inhibition above about 70%; inactive = the rest.

What was measured:
[1] = NCI Yeast Anticancer Drug Screen. Data for the wt1 strain (AID 149);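 also: 0% = growth of vehicle-treated wt1 cultures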; conditions: S. cerevisiae wt1 strain (SPY 50644) growth inhibition, stronger effect = higher value
In short: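 Measured: growth of wt1 yeast under compound versus vehicle treatment, reported as inhibition.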

[2] = NCI Yeast Anticancer Drug Screen. Data for the rad50EPP+ strain (AID 151);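 also: 0% = growth of vehicle-treated control cultures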; conditions: S. cerevisiae rad50 mutant strain, stronger effect = higher value
In short: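 Compounds were applied to the rad50EPP+ yeast strain, which bears a defined DNA repair alteration, and growth inhibition was determined relative to vehicle-treated cultures.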

[3] = NCI Yeast Anticancer Drug Screen. Data for the mgt1 strain (AID 153); conditions: S. cerevisiae mgt1 mutant growth inhibition, stronger effect = higher value
In short: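 Strain: mgt1 yeast, one of a set carrying defined DNA damage repair or cell cycle control alterations. Compound-treated growth compared with vehicle.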

[4] = NCI Yeast Anticancer Drug Screen. Data for the rad50 strain (AID 155);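 also: 0% = growth of vehicle-only cultures of the same strain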; conditions: S. cerevisiae rad50 strain growth inhibition, stronger effect = higher value
In short: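 Growth of the mutant yeast was measured after compound exposure and referenced to vehicle-treated cultures.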

[5] = NCI Yeast Anticancer Drug Screen. Data for the mec2-1 strain (AID 157); conditions: S. cerevisiae mec2-1 strain, stronger effect = higher value
In short: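 Strain: mec2-1 (DNA repair/cell cycle alteration). Compound exposure, then growth measured; inhibition expressed relative to vehicle.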

[6] = NCI Yeast Anticancer Drug Screen. Data for the rad14 strain (AID 159);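 also: 0% = growth of vehicle-treated control cultures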; conditions: S. cerevisiae rad14 strain growth inhibition, stronger effect = higher value
In short: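 Here, inhibition of yeast growth was measured after compound exposure, using a strain with a genetic defect in DNA damage repair and vehicle-treated cultures as the reference.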

[7] = NCI Yeast Anticancer Drug Screen. Data for the sgs1 mgt1 strain (AID 161);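 also: 0% = growth of cultures given vehicle only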; conditions: S. cerevisiae sgs1 mgt1 strain, stronger effect = higher value
In short: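 Genetically altered yeast, compound exposure, growth inhibition relative to vehicle.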

[8] = NCI Yeast Anticancer Drug Screen. Data for the CLN2oe strain (AID 163);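 also: 0% = growth of vehicle-only control cultures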; conditions: S. cerevisiae CLN2oe strain, stronger effect = higher value
In short: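 Growth of a genetically modified yeast strain is measured after compound exposure and compared with cultures given vehicle alone.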

[9] = NCI Yeast Anticancer Drug Screen. Data for the cln2 rad14 strain (AID 165);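 also: 0% = growth equal to vehicle treated cultures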; conditions: S. cerevisiae cln2 rad14 strain, stronger effect = higher value
In short: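 Compounds are applied to the cln2 rad14 yeast strain, and growth is then compared with that of vehicle-treated cultures to give inhibition.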

[10] = NCI Yeast Anticancer Drug Screen. Data for the bub3 strain (AID 167); conditions: S. cerevisiae bub3 mutant strain, stronger effect = higher value
In short: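 Whole-cell yeast assay. The mutant strain was incubated with compounds, and growth inhibition was determined by comparison with vehicle-treated cells.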

[11] = NCI Yeast Anticancer Drug Screen. Data for the wt2 strain (AID 169);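 also: 0% = growth of vehicle-treated yeast cultures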; conditions: S. cerevisiae wt2 strain growth inhibition, stronger effect = higher value
In short: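 This strain belongs to a panel of yeast strains with defined genetic alterations in DNA damage repair or cell cycle control. Compounds are applied, and growth inhibition is measured against vehicle-treated cultures.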

[12] = NCI Yeast Anticancer Drug Screen. Data for the mlh1 strain (AID 171);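 also: 0% = growth of vehicle-treated control cultures of the same strain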; conditions: S. cerevisiae mlh1 strain growth inhibition, stronger effect = higher value
In short: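 Growth of the mutant yeast strain after compound exposure, expressed as inhibition relative to vehicle-only controls.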

[13] = NCI Yeast Anticancer Drug Screen. Data for the sgs1 strain (AID 173);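 also: 0% = growth of vehicle-only control cultures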; conditions: S. cerevisiae sgs1 mutant, stronger effect = higher value
In short: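 Growth of a yeast strain bearing a defined genetic alteration is measured after compound treatment. Inhibition is expressed relative to vehicle-only controls.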

[14] = NCI Yeast Anticancer Drug Screen. Data for the mlh1 rad18 strain (AID 175); conditions: S. cerevisiae mlh1 rad18 strain growth inhibition, stronger effect = higher value
In short: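 Read-out is yeast growth inhibition, calculated against vehicle-only controls. The compound was applied to a strain engineered with DNA damage repair alterations.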

[15] = NCI Yeast Anticancer Drug Screen. Data for the rad18 strain (AID 177); conditions: S. cerevisiae rad18 mutant growth inhibition, stronger effect = higher value
In short: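 Growth of the mutant yeast strain after compound exposure, normalised to vehicle-only cultures.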

[16] = at 5.0 µM (retest, dose inferred, filed as 0.5)
[17] = at 50.0 µM (retest, dose inferred, filed as 5.0)

Measured: growth inhibition

COc1cc2cc3c4cc(OC)c(OC)cc4cc[n+]3c(C)c2cc1OC
active: [4]; [17] 92% | [5]; [16] 73% | [5]; [17] 83% | [10]; at 50.0 µM 79.8% | [14]; [17] 80%
inactive: [1]; at 1.2 µM -33% | [1]; at 3.7 µM -31% | [1]; at 11.0 µM -32% | [1]; at 33.0 µM -37% | [1]; at 100.0 µM -31% | [2]; at 1.2 µM -18% | [2]; at 3.7 µM -17% | [2]; at 11.0 µM -21% | [2]; at 33.0 µM -20% | [2]; at 100.0 µM -26% | [3]; at 1.2 µM -21% | [3]; at 3.7 µM -29% | [3]; at 11.0 µM -38% | [3]; at 33.0 µM -34% | [3]; at 100.0 µM -31% | [4]; at 1.2 µM 5% | [4]; at 3.7 µM 1% | [4]; [16] 59% | [4]; at 11.0 µM 3% | [4]; at 33.0 µM 10% | [4]; at 50.0 µM 51.4% | [4]; at 100.0 µM 7% | [5]; at 1.2 µM -13% | [5]; at 3.7 µM -11% | [5]; at 11.0 µM -7% | [5]; at 33.0 µM -16% | [5]; at 50.0 µM 6.05% | [5]; at 100.0 µM -5% | [6]; at 1.2 µM -27% | [6]; at 3.7 µM -22% | [6]; at 11.0 µM -31% | [6]; at 33.0 µM -26% | [6]; at 100.0 µM -27% | [7]; [16] -28% | [7]; [17] -6% | [7]; at 50.0 µM 36.6% | [8]; at 1.2 µM -22% | [8]; at 3.7 µM -35% | [8]; at 11.0 µM -28% | [8]; at 33.0 µM -39% | [8]; at 100.0 µM -5% | [9]; [16] 61% | [9]; [17] 26% | [9]; at 50.0 µM 15.2% | [10]; at 1.2 µM 0% | [10]; at 3.7 µM 12% | [10]; [16] 5% | [10]; at 11.0 µM 13% | [10]; at 33.0 µM 6% | [10]; [17] 19% | [10]; at 100.0 µM 9% | [11]; at 1.2 µM -30% | [11]; at 3.7 µM -28% | [11]; at 11.0 µM -35% | [11]; at 33.0 µM -31% | [11]; at 100.0 µM -22% | [12]; at 1.2 µM -34% | [12]; at 3.7 µM -28% | [12]; at 11.0 µM -35% | [12]; at 33.0 µM -39% | [12]; at 100.0 µM -49% | [13]; at 1.2 µM -19% | [13]; at 3.7 µM -17% | [13]; at 11.0 µM -28% | [13]; at 33.0 µM -27% | [13]; at 100.0 µM -11% | [14]; [16] 55% | [14]; at 50.0 µM -76.2% | [15]; at 1.2 µM -23% | [15]; at 3.7 µM -27% | [15]; at 11.0 µM -23% | [15]; at 33.0 µM -22% | [15]; at 100.0 µM -22%
